Assay results from PubChem BioAssay.
Activity calls are given as the source filed them.

What was measured:
[1] = tested on: Plasmodium falciparum Sir2 (PF13_0152, Sir2A); experiment: pfSir2 binders on small-molecule microarrays, primary screen, biochemical, small-molecule microarray, 635 nm fluorescence (AID 1098); conditions: small-molecule microarray binding, fluorescence 635 nm; higher = more signal;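 also: score merges spot fluorescence intensity with its signal-to-noise ratio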
[2] = small-molecule microarray binders of probe aDKK1, primary screen, biochemical, biotinylated probe, 635/667 nm fluorescence (AID 1099); conditions: higher = more signal;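 also: score merges 667nm spot fluorescence with signal to noise across triplicate slides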
[3] = small-molecule microarray binders of probe aCHRDL2, primary screen, biochemical, biotinylated probe, 635/667 nm fluorescence (AID 1100); conditions: higher = more signal
[4] = splicing luciferase reporter signal modulators, primary screen, spliceosome inhibition project, cell-based, HEK293, splice +/- reporter (AID 1101); conditions: luminescence, 24 h, higher = more signal, called active from +8 up or from −8 down;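 also: HEK293 cells carrying a splicing-competent luciferase reporter gene; test concentration not given here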
[5] = biological target: Fibroblast growth factor 10 (Homo sapiens) (UniProt O15520); experiment: FGF10 binders on small-molecule microarrays, primary screen, biochemical, small-molecule microarray, 635 nm fluorescence (AID 1102); conditions: FGF10 binding, fluorescence 635 nm, higher = more signal
Fibroblast growth factor 10 (Homo sapiens), sequence (O15520 whole entry, looked up): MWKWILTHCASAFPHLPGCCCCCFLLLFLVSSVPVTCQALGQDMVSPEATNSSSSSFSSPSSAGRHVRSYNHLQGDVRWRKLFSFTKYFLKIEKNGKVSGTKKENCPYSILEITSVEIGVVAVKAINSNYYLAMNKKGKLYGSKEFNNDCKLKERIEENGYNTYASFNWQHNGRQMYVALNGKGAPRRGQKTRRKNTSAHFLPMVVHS

[6] = tested on: glycogen synthase kinase-3 (GSK3A per assay name; protocol says GSK3B); experiment: GSK3 binders on small-molecule microarrays, primary screen, biochemical, small-molecule microarray, 635 nm fluorescence, GSK3A (AID 1103); conditions: small-molecule microarray binding, fluorescence 635 nm; higher = more signal; also: the record names both GSK3A and GSK3B
[7] = biological target: Epidermal growth factor receptor (Homo sapiens) (UniProt P00533); experiment: EGFR binders on small-molecule microarrays, primary screen, biochemical, small-molecule microarray, 635 nm fluorescence (AID 1104); conditions: EGFR binding, higher = more signal;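 also: score merges 667 nm emission intensity with spot signal to noise over triplicate slides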
Epidermal growth factor receptor (Homo sapiens), sequence (P00533 whole entry, looked up): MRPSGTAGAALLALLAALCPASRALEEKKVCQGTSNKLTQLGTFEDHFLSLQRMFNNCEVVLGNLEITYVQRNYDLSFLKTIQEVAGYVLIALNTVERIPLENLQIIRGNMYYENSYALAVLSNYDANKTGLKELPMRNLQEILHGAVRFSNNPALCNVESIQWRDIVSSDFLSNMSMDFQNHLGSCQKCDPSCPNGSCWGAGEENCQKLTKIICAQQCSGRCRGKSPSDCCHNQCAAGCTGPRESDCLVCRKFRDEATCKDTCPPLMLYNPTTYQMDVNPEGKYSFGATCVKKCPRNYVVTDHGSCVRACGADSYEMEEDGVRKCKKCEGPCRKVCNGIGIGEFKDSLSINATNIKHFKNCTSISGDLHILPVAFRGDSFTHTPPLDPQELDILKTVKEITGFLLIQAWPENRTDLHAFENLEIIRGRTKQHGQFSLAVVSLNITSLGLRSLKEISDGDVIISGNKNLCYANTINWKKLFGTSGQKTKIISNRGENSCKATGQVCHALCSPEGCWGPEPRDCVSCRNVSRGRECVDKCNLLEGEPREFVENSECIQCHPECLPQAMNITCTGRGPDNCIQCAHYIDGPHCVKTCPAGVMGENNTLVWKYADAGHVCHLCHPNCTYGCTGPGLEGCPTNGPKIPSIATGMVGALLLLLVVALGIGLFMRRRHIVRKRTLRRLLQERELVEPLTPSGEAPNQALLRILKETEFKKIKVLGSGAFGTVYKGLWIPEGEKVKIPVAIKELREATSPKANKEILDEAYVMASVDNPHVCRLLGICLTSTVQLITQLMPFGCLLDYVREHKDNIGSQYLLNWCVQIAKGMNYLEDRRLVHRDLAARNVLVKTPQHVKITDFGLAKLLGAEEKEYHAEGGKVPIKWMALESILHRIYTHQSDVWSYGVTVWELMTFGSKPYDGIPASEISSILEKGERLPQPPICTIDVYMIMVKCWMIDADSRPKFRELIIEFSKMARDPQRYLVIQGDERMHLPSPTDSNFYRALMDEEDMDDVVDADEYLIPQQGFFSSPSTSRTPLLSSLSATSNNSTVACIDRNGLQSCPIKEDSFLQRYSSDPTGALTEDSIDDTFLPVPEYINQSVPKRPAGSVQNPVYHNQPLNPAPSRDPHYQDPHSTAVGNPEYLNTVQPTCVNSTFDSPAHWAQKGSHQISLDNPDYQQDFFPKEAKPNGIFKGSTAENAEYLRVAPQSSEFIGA

[8] = biological target: Follistatin-related protein 3 (Homo sapiens) (UniProt O95633); experiment: FSTL3 binders on small-molecule microarrays, primary screen, biochemical, small-molecule microarray, 635 nm fluorescence (AID 1105); conditions: FSTL3 binding, higher = more signal;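 also: score merges emission near 667 nm and signal to noise per printed spot across three slides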
Follistatin-related protein 3 (Homo sapiens), sequence (O95633 whole entry, looked up): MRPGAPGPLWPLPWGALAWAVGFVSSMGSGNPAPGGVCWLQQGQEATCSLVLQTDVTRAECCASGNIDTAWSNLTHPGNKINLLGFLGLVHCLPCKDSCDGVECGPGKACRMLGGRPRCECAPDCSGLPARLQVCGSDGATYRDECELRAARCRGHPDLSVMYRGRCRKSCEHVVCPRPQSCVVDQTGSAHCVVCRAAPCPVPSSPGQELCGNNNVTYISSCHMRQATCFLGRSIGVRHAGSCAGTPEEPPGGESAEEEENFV

[9] = biological target: Dickkopf-related protein 1 (Homo sapiens) (UniProt O94907); experiment: DKK1 binders on small-molecule microarrays, primary screen, biochemical, small-molecule microarray, 635 nm fluorescence scan (AID 1106); conditions: DKK1 binding, higher = more signal;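 also: score merges emission near 667 nm with signal to noise over three replicate slides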
Dickkopf-related protein 1 (Homo sapiens), sequence (O94907 whole entry, looked up): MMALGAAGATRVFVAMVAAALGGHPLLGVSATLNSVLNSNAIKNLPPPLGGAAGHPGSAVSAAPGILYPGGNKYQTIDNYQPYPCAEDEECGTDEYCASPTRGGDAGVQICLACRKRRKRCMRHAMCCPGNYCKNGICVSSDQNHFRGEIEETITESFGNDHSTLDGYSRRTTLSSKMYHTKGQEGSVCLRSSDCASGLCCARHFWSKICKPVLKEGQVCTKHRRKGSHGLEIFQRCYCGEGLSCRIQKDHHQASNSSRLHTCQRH

[10] = tested on: Inhibin beta A chain (activin A); experiment: INHBA (activin A) binders on microarrays, primary screen, biochemical, small-molecule microarray, 635 nm fluorescence scan (AID 1107); conditions: small-molecule microarray binding, higher = more signal;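 also: mouse activin A protein probed at 4.33 µg/mL on printed slides; score merges bound-protein fluorescence near 667 nm with spot signal-to-noise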
[11] = tested on: Human papillomavirus type 1a protein E7 (residues 44-93); experiment: HPV1a E7 fragment binders on microarrays, primary screen, biochemical, small-molecule microarray, residues 44-93, 635 nm fluorescence (AID 1108); conditions: small-molecule microarray binding, fluorescence 635 nm; higher = more signal;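 also: E7 fragment applied at 1 µg/mL in TBST for 1 h at 4 C; score combines spot fluorescence with its signal to noise ratio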
[12] = modulators of HCV replicon luciferase signal, primary screen, HCV replication inhibitor project, Huh7 cells, luciferase reporter (AID 1109); conditions: 48 h, higher = more signal;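 also: huh7 hepatoma cells harbouring a luciferase neomycin HCV replicon reporter; luciferase luminescence as measure of HCV replicon replication; test concentration not given here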
[13] = biological target: Left-right determination factor 2 (Homo sapiens) (UniProt O00292); experiment: LEFTY2 binders on small-molecule microarrays, primary screen, biochemical, small-molecule microarray, 635 nm fluorescence scan (AID 1110); conditions: LEFTY2 binding, higher = more signal
Left-right determination factor 2 (Homo sapiens), sequence (O00292 whole entry, looked up): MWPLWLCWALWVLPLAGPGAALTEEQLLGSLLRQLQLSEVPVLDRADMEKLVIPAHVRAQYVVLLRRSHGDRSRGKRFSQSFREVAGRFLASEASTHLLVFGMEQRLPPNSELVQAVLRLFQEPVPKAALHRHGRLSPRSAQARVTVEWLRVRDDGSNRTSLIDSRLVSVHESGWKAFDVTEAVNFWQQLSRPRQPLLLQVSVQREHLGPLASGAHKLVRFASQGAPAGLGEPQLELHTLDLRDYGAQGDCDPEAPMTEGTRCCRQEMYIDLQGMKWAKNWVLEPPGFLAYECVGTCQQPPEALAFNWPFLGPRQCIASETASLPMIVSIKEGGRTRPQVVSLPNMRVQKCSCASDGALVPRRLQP

[14] = biological target: Calmodulin-1 (Homo sapiens) (UniProt P0DP23); experiment: CALM1 binders on microarrays, EGTA buffer, profiling panel, biochemical, small-molecule microarray, Cy5-labelled CALM1 (AID 1111); conditions: Cy5-CALM1 binding fluorescence, higher = more signal;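 also: labelled calmodulin applied in Tris saline Tween buffer holding calcium plus EGTA and DTT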
[15] = biological target: Calmodulin-1 (Homo sapiens) (UniProt P0DP23); experiment: calcium-bound CALM1 binders on microarrays, profiling panel, artefact control for SMM control-protein annotation, biochemical, small-molecule microarray, Cy5-labelled CALM1, plus calcium (AID 1112); conditions: Cy5-CALM1 binding fluorescence, higher = more signal;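 also: score merges spot fluorescence with signal to noise from triplicate slides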
[16] = small-molecule microarray binders of probe aWnt5a, primary screen, biochemical, biotinylated probe, 635/667 nm fluorescence (AID 1113); conditions: higher = more signal;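 also: score merges 667 nm fluorescence intensity with signal-to-noise per printed feature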
[17] = small-molecule microarray binders of probe aShh, primary screen, biochemical, biotinylated probe, 635/667 nm fluorescence (AID 1114); conditions: higher = more signal;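 also: probe is biotin-labelled aShh protein from a stem cell growth factor screen; measures binding of labelled protein to compounds printed on the slide; score merges feature fluorescence at 667 nm with signal-to-noise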
[18] = small-molecule microarray binders of probe aNog, primary screen, biochemical, biotinylated probe, 635/667 nm fluorescence (AID 1115); conditions: higher = more signal;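 also: probe is biotinylated aNog protein used at 0.15 µg/mL for 1 h at 4 C; z-score combines 667 nm fluorescence of each spot with its signal to noise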
[19] = biological target: Torsin-1A-interacting protein 1 (Homo sapiens) (UniProt Q5JTV8); experiment: LAP1 binders from COS7 cell lysate, primary screen, small-molecule microarray, 635/667 nm fluorescence (AID 1116); conditions: COS7-hLAP1 lysate binding, 635 nm fluorescence, higher = more signal
Torsin-1A-interacting protein 1 (Homo sapiens), sequence (Q5JTV8 whole entry, looked up): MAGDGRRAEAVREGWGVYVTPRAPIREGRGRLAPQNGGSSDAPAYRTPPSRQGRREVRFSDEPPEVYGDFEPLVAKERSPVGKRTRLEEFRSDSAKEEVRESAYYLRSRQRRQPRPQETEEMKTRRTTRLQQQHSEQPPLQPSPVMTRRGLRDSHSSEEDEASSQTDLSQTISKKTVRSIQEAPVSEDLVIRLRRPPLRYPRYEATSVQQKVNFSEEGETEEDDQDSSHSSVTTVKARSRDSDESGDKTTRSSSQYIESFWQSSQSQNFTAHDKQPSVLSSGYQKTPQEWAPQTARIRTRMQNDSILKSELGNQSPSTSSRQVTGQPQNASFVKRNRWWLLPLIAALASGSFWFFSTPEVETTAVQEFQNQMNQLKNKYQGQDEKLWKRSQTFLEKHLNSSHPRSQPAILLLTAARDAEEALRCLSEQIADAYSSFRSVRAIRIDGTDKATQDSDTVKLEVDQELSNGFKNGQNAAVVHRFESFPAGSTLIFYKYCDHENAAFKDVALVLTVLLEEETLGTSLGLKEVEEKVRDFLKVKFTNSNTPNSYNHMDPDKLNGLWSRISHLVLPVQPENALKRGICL

[20] = biological target: Alpha-bungarotoxin (Bungarus multicinctus) (UniProt P60615); experiment: alpha-bungarotoxin binders on microarray, profiling panel, artefact control for SMM control protein annotation, biochemical, small-molecule microarray, Alexa647 label, 635/667 nm fluorescence (AID 1117); conditions: alpha-BTX-A647 binding fluorescence, higher = more signal
Alpha-bungarotoxin (Bungarus multicinctus), sequence (P60615 whole entry, looked up): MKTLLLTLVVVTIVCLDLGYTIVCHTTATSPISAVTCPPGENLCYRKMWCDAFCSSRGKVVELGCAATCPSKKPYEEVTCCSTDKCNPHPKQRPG

SMILES: CCCCC(O)C1C=CC2C(=O)N(c3ccccc3)C(=O)C2N1Nc1ccc(C#N)cc1 (stereo not given)
- composite z-score [1]: 1.11
- composite z-score [2]: 1.12
- composite z-score [3]: 0.906
- z-score [4]: 0.12 (inactive)
- composite z-score [5]: 0.398
- composite z-score [6]: 0.383
- composite z-score [7]: 0.0738
- composite z-score [8]: -0.0673
- composite z-score [9]: -0.579
- composite z-score [10]: 0.513
- composite z-score [11]: 1.02
- z-score [12]: -0.115
- composite z-score [13]: 0.123
- composite z-score [14]: 1.06
- composite z-score [15]: 0.929
- composite z-score [16]: -0.0125
- composite z-score [17]: 0.337
- composite z-score [18]: 1.19
- composite z-score [19]: 0.385
- composite z-score [20]: 1.01

SMILES: CN(C)CCCNC(=O)[C@@]1(Cc2ccccc2I)c2ccccc2C(=O)N(C2CCCCC2)[C@H]1c1ccc(CO)cc1
- composite z-score [1]: 0.856
- composite z-score [2]: 1.13
- composite z-score [3]: 0.532
- z-score [4]: -4.61 (inactive)
- composite z-score [5]: 0.269
- composite z-score [6]: 1.03
- composite z-score [7]: 0.0863
- composite z-score [8]: 0.383
- composite z-score [9]: 0.183
- composite z-score [10]: 1.32
- composite z-score [11]: 0.664
- z-score [12]: -3.49
- composite z-score [13]: 0.0837
- composite z-score [14]: 1.71
- composite z-score [15]: 1.2
- composite z-score [16]: -0.0057
- composite z-score [17]: 1.26
- composite z-score [18]: 0.0646
- composite z-score [19]: 1.02
- composite z-score [20]: 2.57

SMILES: [N-]=[N+]=NCc1ccccc1[C@@H]1OC(c2ccc(OCCCO)cc2)=N[C@]1(Cc1ccccc1N=[N+]=[N-])C(=O)NCC(O)CO (stereo not given in full)
- composite z-score [1]: 1.29
- composite z-score [2]: 1.28
- composite z-score [3]: 0.98
- z-score [4]: 1.25 (inactive)
- composite z-score [5]: 0.846
- composite z-score [6]: 0.898
- composite z-score [7]: 0.0004
- composite z-score [8]: 0.418
- composite z-score [9]: 0.0477
- composite z-score [10]: 1.22
- composite z-score [11]: 1.18
- z-score [12]: -1.41
- composite z-score [13]: -0.262
- composite z-score [14]: 2.58
- composite z-score [15]: 1.23
- composite z-score [16]: 0.61
- composite z-score [17]: 0.0048
- composite z-score [18]: 2.34
- composite z-score [19]: 2.74
- composite z-score [20]: 0.895

SMILES: COC(=O)[C@@]1(Cc2ccccc2)[C@H]2c3cc(C(=O)N4CCCC4)n(Cc4ccc(OC)c(OC)c4)c3C[C@H]2CN1C(=O)c1ccccc1
- composite z-score [1]: 0.491
- composite z-score [2]: 1.14
- composite z-score [3]: 1.2
- z-score [4]: -2.9 (inactive)
- composite z-score [5]: 0.971
- composite z-score [6]: 1.06
- composite z-score [7]: 0.122
- composite z-score [8]: 0.985
- composite z-score [9]: -0.823
- composite z-score [10]: 0.763
- composite z-score [11]: 1.44
- z-score [12]: -2.27
- composite z-score [13]: -0.737
- composite z-score [14]: 1.39
- composite z-score [15]: 0.852
- composite z-score [16]: 0.421
- composite z-score [17]: 0.853
- composite z-score [18]: 1.85
- composite z-score [19]: 1.38
- composite z-score [20]: 0.315

SMILES: C=CCN1C(=O)[C@]2(O[C@H](CCn3cc([C@H](O)c4ccccc4)nn3)[C@@H]([Si](C)(C)c3ccc(OC)cc3)[C@@H]2C)c2cc(NC(=O)c3ccc(OC)cc3)ccc21
- composite z-score [1]: 0.73
- composite z-score [2]: -0.125
- composite z-score [3]: 0.349
- z-score [4]: -0.768 (inactive)
- composite z-score [5]: 0.028
- composite z-score [6]: -0.131
- composite z-score [7]: 0.108
- composite z-score [8]: 0.527
- composite z-score [9]: 0.598
- composite z-score [10]: 0.961
- composite z-score [11]: 1.15
- z-score [12]: -4.74
- composite z-score [13]: 0.5
- composite z-score [14]: -0.0632
- composite z-score [15]: -0.564
- composite z-score [16]: -0.0748
- composite z-score [17]: -0.221
- composite z-score [18]: -0.124
- composite z-score [19]: 0.725
- composite z-score [20]: 0.464

SMILES: [N-]=[N+]=Nc1ccccc1C[C@@]1(C(=O)NCc2ccccc2)N=C(c2ccc(OCCCO)cc2)O[C@@H]1c1ccccc1N=[N+]=[N-]
- composite z-score [1]: 1.07
- composite z-score [2]: 0.61
- composite z-score [3]: 1.01
- z-score [4]: -0.457 (inactive)
- composite z-score [5]: 1.1
- composite z-score [6]: 0.913
- composite z-score [7]: 0.0359
- composite z-score [8]: 0.309
- composite z-score [9]: -0.0102
- composite z-score [10]: 1.04
- composite z-score [11]: -0.334
- z-score [12]: -3.01
- composite z-score [13]: -0.0656
- composite z-score [14]: 1.69
- composite z-score [15]: 0.683
- composite z-score [16]: 0.33
- composite z-score [17]: 0.171
- composite z-score [18]: 1.18
- composite z-score [19]: 1.19
- composite z-score [20]: 1.97

SMILES: C=CCOC(=O)[C@H]1[C@@H]2C(=O)O[C@@H](c3ccccc3)[C@@H](c3ccccc3)N2[C@@H](c2ccc(OCCOC(=O)[C@H]3C[C@H]4C(=O)N[C@@H](CC(C)C)C(=O)N4[C@H]3c3ccc(O)cc3)cc2)[C@]12C(=O)Nc1ccccc12
- composite z-score [1]: 1.58
- composite z-score [2]: 0.0955
- composite z-score [3]: 0.202
- z-score [4]: 0.119 (inactive)
- composite z-score [5]: 1.47
- composite z-score [6]: 1.34
- composite z-score [7]: 1.41
- composite z-score [8]: 1.4
- composite z-score [9]: 1.54
- composite z-score [10]: 0.509
- composite z-score [11]: 1.42
- z-score [12]: -1.75
- composite z-score [13]: 1.44
- composite z-score [14]: 0.538
- composite z-score [15]: -0.273
- composite z-score [16]: 0.0919
- composite z-score [17]: -0.066
- composite z-score [18]: -0.582
- composite z-score [19]: 1.78
- composite z-score [20]: 1.52

SMILES: CO[C@H]1O[C@H](CO)[C@@H](OC(=O)Nc2ccccc2-c2ccccc2)[C@H](OC(=O)Nc2ccccc2)[C@H]1OC(=O)Nc1ccccc1
- composite z-score [1]: 1.43
- composite z-score [2]: 0.821
- composite z-score [3]: 0.886
- z-score [4]: -0.299 (inactive)
- composite z-score [5]: 1.45
- composite z-score [6]: 1.33
- composite z-score [7]: 0.41
- composite z-score [8]: 1.41
- composite z-score [9]: 0.993
- composite z-score [10]: 0.352
- composite z-score [11]: 0.922
- z-score [12]: -2.49
- composite z-score [13]: 0.732
- composite z-score [14]: 1.27
- composite z-score [15]: -0.144
- composite z-score [16]: 0.169
- composite z-score [17]: 0.269
- composite z-score [18]: 0.225
- composite z-score [19]: 1.07
- composite z-score [20]: 1.64
